Our source for the inhibition values is PubChem BioAssay.

Calls of active or inactive are those of the source. No rule for the calls is given here.

Pantothenate synthetase (Mycobacterium tuberculosis (strain ATCC 25618 / H37Rv)), sequence (P9WIL5 whole entry, looked up): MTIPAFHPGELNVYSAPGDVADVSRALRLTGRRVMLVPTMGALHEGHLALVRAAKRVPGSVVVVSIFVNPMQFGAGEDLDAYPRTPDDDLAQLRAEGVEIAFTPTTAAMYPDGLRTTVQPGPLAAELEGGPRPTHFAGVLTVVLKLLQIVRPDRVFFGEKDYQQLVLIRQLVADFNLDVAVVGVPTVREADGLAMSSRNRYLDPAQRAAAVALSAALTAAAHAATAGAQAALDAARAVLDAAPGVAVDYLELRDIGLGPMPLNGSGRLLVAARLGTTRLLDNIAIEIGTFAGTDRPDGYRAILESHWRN

This experiment concerns the target Pantothenate synthetase (Mycobacterium tuberculosis (strain ATCC 25618 / H37Rv)) (UniProt P9WIL5). The experiment is described as follows: Recombinant Mtb pantothenate synthetase (PanC) inhibitors, coupled enzyme, confirmatory (AID 375).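 Also: 0% = full reaction with vehicle and 100% = no enzyme background.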 The following applies: coupled enzyme assay; at 10 µM, active compounds read high.
Take `Fc1ccc(C(c2nnnn2Cc2ccco2)N2CCN(C3CCCCC3)CC2)cc1` (stereo not given): the inhibition was 0% (inactive).
Take `CCc1nnc(NC(=O)OCc2ccccc2)s1`: the inhibition was 0% (inactive).
As for `O=S(=O)(Cc1ccccc1)N1CCCCCC1`, the inhibition was 0% (inactive).
To `CCCN1CC23C=CC(O2)C(C(=O)O)C3C1=O` (stereo not given) belongs 0% (inactive); to `c1nc(NCC2CCCO2)c2[nH]cnc2n1` (stereo not given), 0% (inactive).
With `Cc1nc2scc(-c3cccs3)c2c(=O)n1-n1cccc1`, the inhibition was 4% (inactive).
Turning to `O=C(c1ccccc1)c1ccc(N2CCOCC2)c(NC(=O)c2ccco2)c1`, the inhibition is 11% (inactive).
Turning to `COc1ccc(N2CCN(CCNC(=O)CCS(=O)(=O)c3cccc4nsnc34)CC2)cc1`, the inhibition was 0% (inactive).
Next, `COc1ccc(CCNC(=O)c2nc3ncccn3n2)cc1OC`: 0% (inactive).
Next, `Cc1onc(-c2ccccc2Cl)c1C(=O)NCc1cccnc1`: 0% (inactive).
In the case of `COc1cc2c(cc1OC)CN(C(=O)COc1ccc(C)c(C)c1)CC2`, the inhibition is 1% (inactive).
Consider `CCc1cc(=O)n2[nH]c(C)c(-c3ccccc3OC)c2n1`, for which the inhibition was 4% (inactive).
In the case of `CCOC(=O)c1[nH]c2ccc(C)cc2c1NC(=O)CN1CCCCC1`, the inhibition was 3% (inactive).
Consider `CC(C)(NC(=O)N1CCCC1)c1cccc(C(C)(C)NC(=O)N2CCCC2)c1`, for which the inhibition is 0% (inactive).
With `CC1CCc2nn(CC(=O)NCCCN3CCOCC3)cc2C1` (stereo not given), the inhibition was 0% (inactive).
Take `O=C(Nc1ccccc1)C1=C(O)CC(c2ccoc2)CC1=Nc1ccccc1` (stereo not given): the inhibition is 0% (inactive).
As for `CCOC(=O)C1(C(=O)OCC)C(c2ccccc2)CC(O)N1C(C)=O` (stereo not given), the inhibition is 0% (inactive).
For the compound `O=C(Nc1ncc(Br)s1)C1CCCN1S(=O)(=O)c1cccc2cccnc12` (stereo not given), the inhibition was 0% (inactive).
With `CCOc1ccc2[nH]c(=O)c(CN(Cc3nnnn3CCc3ccccc3)CC3CCCO3)cc2c1` (stereo not given), the inhibition is 0% (inactive).
`O=C(NCc1ccc(F)cc1)c1cc(-c2ccco2)on1`: the inhibition is 6% (inactive).
Turning to `O=C1NC(c2cccs2)Nc2ccccc21` (stereo not given), the inhibition was 0% (inactive).
For the compound `CSCCC(NC(=O)c1ccco1)C(=O)O` (stereo not given), the inhibition was 0% (inactive).
To `Oc1ccc(-c2onc(C(F)(F)F)c2-c2cscn2)c(O)c1` belongs 2% (inactive); to `Cc1onc(-c2ccccc2)c1C(=O)N[C@@H]1C(=O)N2[C@@H]1SC(C)(C)[C@@H]2C(=O)O`, 0% (inactive).
Next, `O=C(/C=C/N1CCOCC1)c1ccc(-c2ccccc2)cc1`: 4% (inactive).
To `COCCNC(=O)C(C)OC(=O)c1nsc(Cl)c1Cl` (stereo not given) belongs 0% (inactive); to `O=C1OC2(c3ccccc3)C3CCCC2C13`, 3% (inactive); to `c1cc2c(cc1Nc1nc(-c3ccc4c(c3)OCO4)cs1)OCCO2`, 4% (inactive).
As to `CSc1ccccc1NC(=O)CN(c1ccccc1)S(=O)(=O)N(C)C`, the inhibition is 3% (inactive).
Regarding `COc1ccccc1CC(=O)Nc1ccc(OC)c(OC)c1`, the inhibition is 3% (inactive).
`CCNc1nc(N2CCOCC2)nc(N(c2ccccc2)c2ccccc2)n1`: the inhibition is 0% (inactive).
`CCOC(=O)c1cc2ccc(OC)c(OC)c2c(=O)s1`: the inhibition was 0% (inactive).
`Cc1ccc(C(=O)CSc2nnc(-c3cccnc3)n2N)cc1`: the inhibition is 5% (inactive).
For the compound `CCOC(=O)CC(=O)Nc1c(C)cc(C)cc1C`, the inhibition is 4% (inactive).
In the case of `CC(=O)Nc1ccc(S(=O)(=O)N(C2=NCC(C)S2)c2ccccc2)cc1` (stereo not given), the inhibition was 0% (inactive).
With `CC(CN(C)Cc1ccccc1)OC(=O)c1ccc2c(c1)OCCO2` (stereo not given), the inhibition is 0% (inactive).
Next, `COc1ccc(CNC(=O)c2cc3c(=O)n4ccccc4nc3n(Cc3ccco3)c2=N)cc1`: 0% (inactive); `CCCC1(CCC)NC(=O)NC1=O`: 0% (inactive); `CN1CCCN(C(=O)c2cc(=O)[nH]c3ccccc23)c2nc3ccccc3nc21`: 0% (inactive).
Regarding `COc1ccc(C2CC(c3ccco3)n3ncnc3N2)cc1` (stereo not given), the inhibition was 4% (inactive).

As usually defined, the inhibition is the share of the control response that was lost under treatment.
